Measured values reported in the supplement of paper PMC11732987, “Enantioselective OTUD7B fragment discovery through chemoproteomics screening and high-throughput optimisation” (Communications Chemistry, 2025).

Legend:
Test in all cases: log2 ratio of Biotin-Ahx-Ub-VS probe labelling (fragment/DMSO); higher = less target engagement (more negative = stronger competition), active = hit call of the paper (q ≤ 0.05, log2 ratio ≤ -1)
Settings in all cases: compound concentration: 200 uM; treatment time: 3 h
USP19 = target: T1, USP19 (UniProt O94966)
T1 sequence (whole entry): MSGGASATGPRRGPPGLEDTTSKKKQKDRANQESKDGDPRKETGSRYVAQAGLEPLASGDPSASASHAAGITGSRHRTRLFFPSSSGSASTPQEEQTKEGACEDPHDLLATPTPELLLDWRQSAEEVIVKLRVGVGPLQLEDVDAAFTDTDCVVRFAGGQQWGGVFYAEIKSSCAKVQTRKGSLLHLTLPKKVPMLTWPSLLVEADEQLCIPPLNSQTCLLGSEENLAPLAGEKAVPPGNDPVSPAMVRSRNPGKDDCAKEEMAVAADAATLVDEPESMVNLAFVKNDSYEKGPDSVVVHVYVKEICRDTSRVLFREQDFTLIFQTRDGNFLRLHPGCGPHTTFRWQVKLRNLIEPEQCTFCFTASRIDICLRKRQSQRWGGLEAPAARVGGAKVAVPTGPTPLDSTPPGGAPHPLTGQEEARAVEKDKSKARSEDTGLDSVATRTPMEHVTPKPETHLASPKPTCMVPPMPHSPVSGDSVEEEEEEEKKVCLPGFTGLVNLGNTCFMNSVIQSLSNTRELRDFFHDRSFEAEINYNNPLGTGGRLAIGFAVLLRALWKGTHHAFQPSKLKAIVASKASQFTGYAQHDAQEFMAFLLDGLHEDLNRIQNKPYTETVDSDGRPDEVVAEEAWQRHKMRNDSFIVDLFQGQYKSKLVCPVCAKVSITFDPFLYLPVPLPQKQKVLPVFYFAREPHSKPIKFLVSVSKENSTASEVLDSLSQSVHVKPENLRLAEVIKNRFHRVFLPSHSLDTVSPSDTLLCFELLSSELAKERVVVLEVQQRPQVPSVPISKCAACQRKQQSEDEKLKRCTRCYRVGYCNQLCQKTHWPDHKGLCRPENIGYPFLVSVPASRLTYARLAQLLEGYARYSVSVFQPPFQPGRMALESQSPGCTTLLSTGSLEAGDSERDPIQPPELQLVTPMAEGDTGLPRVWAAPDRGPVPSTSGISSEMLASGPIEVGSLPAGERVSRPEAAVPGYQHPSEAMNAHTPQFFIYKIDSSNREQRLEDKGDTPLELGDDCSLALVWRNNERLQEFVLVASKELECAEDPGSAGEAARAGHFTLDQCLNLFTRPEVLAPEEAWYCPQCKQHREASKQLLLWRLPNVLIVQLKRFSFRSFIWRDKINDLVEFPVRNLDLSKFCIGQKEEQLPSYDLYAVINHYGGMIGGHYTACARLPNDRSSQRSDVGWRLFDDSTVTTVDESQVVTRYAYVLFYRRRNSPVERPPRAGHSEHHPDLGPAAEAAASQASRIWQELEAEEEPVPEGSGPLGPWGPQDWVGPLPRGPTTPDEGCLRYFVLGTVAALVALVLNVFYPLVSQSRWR
Summary of the method: (§1)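 The table lists average log2 ratios of fragment over vehicle, from an unpaired t-test on global-median-normalised Spectronaut label-free quantities. Proteins with ≥2 unique peptides were used. Samples were HEK293T lysate (495 µg) treated in triplicate with fragment at 200 µM or vehicle for 3 h, then with Biotin-Ahx-Ub-VS (0.5 µM final) for 1 h, with labelled DUBs NeutrAvidin-enriched and run by diaPASEF LC-MS/MS.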

USP24 = USP24 (UniProt Q9UPU5)
Summary of the method: as §1

USP25 = target: T2, USP25 (UniProt Q9UHP3)
T2 sequence (whole entry): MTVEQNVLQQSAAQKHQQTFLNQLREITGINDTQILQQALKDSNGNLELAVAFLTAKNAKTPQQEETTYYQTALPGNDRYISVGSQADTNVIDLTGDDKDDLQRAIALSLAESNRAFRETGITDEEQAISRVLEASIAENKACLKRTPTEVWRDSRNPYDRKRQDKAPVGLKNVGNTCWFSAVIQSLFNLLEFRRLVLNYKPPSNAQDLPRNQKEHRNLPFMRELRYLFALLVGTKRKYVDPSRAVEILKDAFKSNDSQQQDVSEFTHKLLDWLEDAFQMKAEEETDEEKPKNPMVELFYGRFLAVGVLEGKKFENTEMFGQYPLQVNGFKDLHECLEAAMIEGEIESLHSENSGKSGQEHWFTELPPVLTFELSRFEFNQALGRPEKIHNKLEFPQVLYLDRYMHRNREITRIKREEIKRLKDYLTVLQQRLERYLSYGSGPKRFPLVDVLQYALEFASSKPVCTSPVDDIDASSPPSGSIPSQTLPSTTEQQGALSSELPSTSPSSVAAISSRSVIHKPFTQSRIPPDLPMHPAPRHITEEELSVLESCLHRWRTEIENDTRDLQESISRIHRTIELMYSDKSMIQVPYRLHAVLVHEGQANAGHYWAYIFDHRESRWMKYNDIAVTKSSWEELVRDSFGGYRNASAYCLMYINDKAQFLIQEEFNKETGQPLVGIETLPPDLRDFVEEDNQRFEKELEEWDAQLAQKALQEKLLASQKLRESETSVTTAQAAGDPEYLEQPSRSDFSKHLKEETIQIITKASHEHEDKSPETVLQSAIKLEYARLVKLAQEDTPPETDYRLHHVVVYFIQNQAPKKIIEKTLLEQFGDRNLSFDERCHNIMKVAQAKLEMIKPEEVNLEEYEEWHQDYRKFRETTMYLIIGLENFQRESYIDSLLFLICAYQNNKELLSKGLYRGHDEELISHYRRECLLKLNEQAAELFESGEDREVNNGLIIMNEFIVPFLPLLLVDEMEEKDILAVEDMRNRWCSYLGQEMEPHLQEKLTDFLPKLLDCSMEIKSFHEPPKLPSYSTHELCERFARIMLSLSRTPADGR
Summary of the method: as §1

USP28 = target: T3, USP28 (UniProt Q96RU2)
T3 sequence (whole entry): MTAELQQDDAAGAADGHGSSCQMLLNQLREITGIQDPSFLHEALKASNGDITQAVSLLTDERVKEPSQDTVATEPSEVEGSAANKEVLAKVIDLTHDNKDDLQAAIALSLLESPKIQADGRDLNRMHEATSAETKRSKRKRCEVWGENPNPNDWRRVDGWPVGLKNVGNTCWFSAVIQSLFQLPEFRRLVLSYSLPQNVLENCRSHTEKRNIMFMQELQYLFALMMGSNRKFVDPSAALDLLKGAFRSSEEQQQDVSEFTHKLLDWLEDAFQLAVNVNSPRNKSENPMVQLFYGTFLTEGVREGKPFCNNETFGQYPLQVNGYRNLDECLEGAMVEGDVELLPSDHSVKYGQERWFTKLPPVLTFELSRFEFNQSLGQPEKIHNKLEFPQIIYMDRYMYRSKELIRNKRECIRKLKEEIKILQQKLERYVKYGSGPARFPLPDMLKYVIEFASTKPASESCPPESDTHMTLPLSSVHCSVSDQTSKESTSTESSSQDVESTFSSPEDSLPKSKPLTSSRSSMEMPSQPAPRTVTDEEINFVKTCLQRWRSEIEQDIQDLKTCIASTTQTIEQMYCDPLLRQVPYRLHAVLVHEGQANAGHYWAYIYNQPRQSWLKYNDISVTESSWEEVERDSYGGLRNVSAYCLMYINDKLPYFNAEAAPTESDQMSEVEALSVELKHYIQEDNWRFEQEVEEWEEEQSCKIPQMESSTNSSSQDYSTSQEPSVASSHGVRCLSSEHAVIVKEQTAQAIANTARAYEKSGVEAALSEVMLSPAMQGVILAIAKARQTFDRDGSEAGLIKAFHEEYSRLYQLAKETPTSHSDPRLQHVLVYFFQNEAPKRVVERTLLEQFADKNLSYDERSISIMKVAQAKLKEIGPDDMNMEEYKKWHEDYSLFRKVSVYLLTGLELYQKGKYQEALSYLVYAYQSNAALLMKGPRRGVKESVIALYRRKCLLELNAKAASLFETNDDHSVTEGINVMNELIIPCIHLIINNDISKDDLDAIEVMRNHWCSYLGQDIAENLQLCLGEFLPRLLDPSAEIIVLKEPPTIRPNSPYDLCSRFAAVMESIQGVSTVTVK
Summary of the method: as §1

Measured: log2 ratio of Biotin-Ahx-Ub-VS probe labelling

USP24, sequence (Q9UPU5 whole entry): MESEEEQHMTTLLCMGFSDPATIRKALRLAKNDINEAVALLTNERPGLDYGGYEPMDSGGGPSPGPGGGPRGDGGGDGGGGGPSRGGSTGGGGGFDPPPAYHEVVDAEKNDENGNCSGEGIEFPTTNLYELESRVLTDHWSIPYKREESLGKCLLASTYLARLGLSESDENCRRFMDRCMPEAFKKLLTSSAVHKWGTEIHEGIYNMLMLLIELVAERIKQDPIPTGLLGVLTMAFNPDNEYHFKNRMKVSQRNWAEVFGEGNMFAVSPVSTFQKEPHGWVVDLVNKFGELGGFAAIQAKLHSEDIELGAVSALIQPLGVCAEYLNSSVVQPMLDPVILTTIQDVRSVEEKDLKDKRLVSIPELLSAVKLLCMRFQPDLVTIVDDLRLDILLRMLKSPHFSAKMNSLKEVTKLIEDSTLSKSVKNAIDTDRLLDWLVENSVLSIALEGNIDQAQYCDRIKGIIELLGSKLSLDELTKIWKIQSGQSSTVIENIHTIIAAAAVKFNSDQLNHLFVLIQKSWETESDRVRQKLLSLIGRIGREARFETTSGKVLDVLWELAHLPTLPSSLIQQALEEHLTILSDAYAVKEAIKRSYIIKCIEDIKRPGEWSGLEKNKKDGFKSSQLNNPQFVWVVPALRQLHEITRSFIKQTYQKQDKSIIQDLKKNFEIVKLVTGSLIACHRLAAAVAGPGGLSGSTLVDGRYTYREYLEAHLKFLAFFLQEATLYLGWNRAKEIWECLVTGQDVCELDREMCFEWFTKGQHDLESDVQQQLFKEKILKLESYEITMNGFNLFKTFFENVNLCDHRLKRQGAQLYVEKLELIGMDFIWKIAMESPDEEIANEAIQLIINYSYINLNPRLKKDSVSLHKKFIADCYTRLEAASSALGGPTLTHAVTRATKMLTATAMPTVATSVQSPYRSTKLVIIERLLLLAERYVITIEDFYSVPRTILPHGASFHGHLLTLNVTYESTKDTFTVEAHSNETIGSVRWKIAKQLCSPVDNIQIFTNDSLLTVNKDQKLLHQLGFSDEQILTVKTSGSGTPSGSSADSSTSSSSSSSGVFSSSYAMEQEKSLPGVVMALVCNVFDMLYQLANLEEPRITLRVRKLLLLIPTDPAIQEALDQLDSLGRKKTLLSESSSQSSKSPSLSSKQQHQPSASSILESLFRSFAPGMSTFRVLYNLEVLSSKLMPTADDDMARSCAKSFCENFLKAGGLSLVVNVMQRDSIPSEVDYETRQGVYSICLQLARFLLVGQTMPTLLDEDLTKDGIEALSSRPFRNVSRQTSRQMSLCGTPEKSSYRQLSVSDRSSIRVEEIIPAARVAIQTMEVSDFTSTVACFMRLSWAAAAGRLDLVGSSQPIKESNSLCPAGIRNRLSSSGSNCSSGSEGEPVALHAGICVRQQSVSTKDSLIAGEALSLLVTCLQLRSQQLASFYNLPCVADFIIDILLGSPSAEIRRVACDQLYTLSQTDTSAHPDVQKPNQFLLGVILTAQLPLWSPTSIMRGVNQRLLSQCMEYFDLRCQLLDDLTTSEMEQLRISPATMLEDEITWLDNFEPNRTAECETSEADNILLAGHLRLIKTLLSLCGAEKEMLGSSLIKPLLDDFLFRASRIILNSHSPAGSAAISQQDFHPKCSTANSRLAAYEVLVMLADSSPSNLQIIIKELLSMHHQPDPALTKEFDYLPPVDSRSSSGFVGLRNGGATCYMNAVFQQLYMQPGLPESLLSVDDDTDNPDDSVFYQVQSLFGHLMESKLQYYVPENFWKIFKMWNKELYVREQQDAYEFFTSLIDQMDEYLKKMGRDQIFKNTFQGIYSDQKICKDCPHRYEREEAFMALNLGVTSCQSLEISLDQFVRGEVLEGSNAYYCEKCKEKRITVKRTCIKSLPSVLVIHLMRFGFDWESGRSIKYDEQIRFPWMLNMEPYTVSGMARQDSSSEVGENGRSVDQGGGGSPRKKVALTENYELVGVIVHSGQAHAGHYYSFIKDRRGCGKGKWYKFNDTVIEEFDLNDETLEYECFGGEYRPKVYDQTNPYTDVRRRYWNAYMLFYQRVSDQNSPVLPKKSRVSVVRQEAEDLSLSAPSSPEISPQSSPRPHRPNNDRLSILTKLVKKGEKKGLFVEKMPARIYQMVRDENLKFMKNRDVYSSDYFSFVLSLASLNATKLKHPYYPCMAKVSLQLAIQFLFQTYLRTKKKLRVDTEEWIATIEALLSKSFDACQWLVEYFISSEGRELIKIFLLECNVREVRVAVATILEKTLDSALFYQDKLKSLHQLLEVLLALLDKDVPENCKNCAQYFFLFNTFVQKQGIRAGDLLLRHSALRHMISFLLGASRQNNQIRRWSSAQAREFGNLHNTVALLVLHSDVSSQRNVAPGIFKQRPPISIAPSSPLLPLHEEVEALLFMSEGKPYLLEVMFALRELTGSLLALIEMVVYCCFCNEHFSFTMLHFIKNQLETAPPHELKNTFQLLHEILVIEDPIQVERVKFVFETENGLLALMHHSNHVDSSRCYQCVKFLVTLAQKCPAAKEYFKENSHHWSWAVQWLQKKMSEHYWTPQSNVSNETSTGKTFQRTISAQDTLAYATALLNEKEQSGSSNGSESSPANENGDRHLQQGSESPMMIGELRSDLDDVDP

CN(C)C(=O)c1ccc(CNC(=O)CCl)cc1
inactive: USP19 0.123 | USP24 0.117 | USP25 -0.513 | USP28 -0.359
